Experiments:
Assay in all cases: growth inhibition (% activity, log2 RLU normalised to DMSO / staurosporine); higher = more growth inhibition
Conditions in all cases: 33 µM
DIPGX29 = test system: DIPGX29 (H3.3 K27M diffuse intrinsic pontine glioma line)
Method in brief: (§1)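 The growth-inhibition value is the median over replicates. pHGG cell lines and H9-derived neural stem cells on Geltrex-coated 384-well plates received approved drugs by pin tool at a single final concentration of about 33 μM, in triplicate, for 7 days at 37 °C, 5% CO2. CellTiter-Glo luminescence was log2-transformed and normalised per plate to % activity between solvent and positive control wells.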

DIPGX37 = test system: DIPGX37 (H3.3 K27M diffuse intrinsic pontine glioma line)
Method in brief: as §1

DIPGX7 = test system: DIPGX7 (H3.3 K27M diffuse intrinsic pontine glioma line)
Method in brief: as §1

DIPGX9 = test system: DIPGX9 (diffuse intrinsic pontine glioma line)
Method in brief: as §1

HGGX39 = test system: HGGX39 (paediatric high-grade glioma line)
Method in brief: as §1

HGGX6 = test system: HGGX6 (H3.3 G34R paediatric high-grade glioma line)
Method in brief: as §1

HNSC = test system: HNSC
Method in brief: as §1

SUDIPGIV = test system: SUDIPGIV (diffuse intrinsic pontine glioma line)
Method in brief: as §1

SUDIPGVI = test system: SUDIPGVI (diffuse intrinsic pontine glioma line)
Method in brief: as §1

SUDIPGXIII = test system: SUDIPGXIII (diffuse intrinsic pontine glioma line)
Method in brief: as §1

Row | SMILES | growth inhibition (DIPGX29) | growth inhibition (DIPGX37) | growth inhibition (DIPGX7) | growth inhibition (DIPGX9) | growth inhibition (HGGX39) | growth inhibition (HGGX6) | growth inhibition (HNSC) | growth inhibition (SUDIPGIV) | growth inhibition (SUDIPGVI) | growth inhibition (SUDIPGXIII)
1 | O=C(O)c1cccnc1 | 0.555% | 1.13% | 0.846% | 1.6% | 0.355% | 1.52% | -0.701% | -0.463% | 1.65% | -1.24%
2 | CC(C)C(=O)Nc1ccc([N+](=O)[O-])c(C(F)(F)F)c1 | 1.6% | 2.28% | 2.18% | 2.7% | 11.9% | 0.873% | 6.29% | 5.63% | 3.39% | 2.07%
3 | O=C1CN2Cc3c(ccc(Cl)c3Cl)N=C2N1 | -0.095% | -0.968% | -0.492% | 0.847% | 3.51% | 9.62% | -2.73% | -0.36% | 0.709% | -4.79%
4 | O=c1cc[nH]c(=O)[nH]1 | 0.309% | 2.71% | 0.41% | 1.11% | 0.158% | 0.91% | -1.21% | 0.441% | 1.23% | -16.8%
5 | CCN(CC)CCOCCOC(=O)C(CC)(CC)c1ccccc1 | 7.78% | 4.64% | 14.3% | 2.65% | 9.22% | 10.7% | 6.61% | 2.41% | 4.8% | -0.0734%
6 | CC(=O)[C@H]1CC[C@H]2[C@@H]3CC=C4C[C@@H](O)CC[C@]4(C)[C@H]3CC[C@]12C | -0.784% | -0.0978% | -1.68% | -0.764% | -1.75% | -0.479% | -2.77% | -1.85% | -0.676% | 0.295%
7 | Cc1ccc(N(CC2=NCCN2)c2cccc(O)c2)cc1 | -5.09% | -4.29% | -2.56% | -2.27% | -2.42% | -3.2% | 1.6% | -4.67% | -4.28% | -1.14%
8 | COC(=O)C1=C(C)NC(C)=C(C(=O)OC)C1c1ccccc1[N+](=O)[O-] | -2.53% | -2.53% | 0.0754% | 3.5% | -0.258% | -0.288% | 8.49% | -2.66% | -7.47% | -0.486%
9 | C[C@@H]1CN(c2c(F)c(F)c3c(=O)c(C(=O)O)cn(C4CC4)c3c2F)C[C@H](C)N1 | -1.92% | -8.88% | -0.67% | -1.75% | 1.32% | -0.41% | 1.66% | -2.13% | -5.84% | -3.56%
10 | Nc1nc(Cl)nc2c1ncn2[C@H]1C[C@H](O)[C@@H](CO)O1 | 18.6% | 8.52% | 14.4% | 39.6% | 16.4% | 14.2% | 55.2% | 41.7% | 5.86% | 17%
11 | CNNCc1ccc(C(=O)NC(C)C)cc1 | 2.14% | -0.517% | 2.87% | 1.95% | 3.29% | 0.0869% | 6.38% | -0.464% | 2.55% | -0.216%
12 | CN1CCOC(c2ccccc2)c2ccccc2C1 (stereo not given) | -3.82% | -1.11% | -0.00387% | -2.6% | -1.87% | -4.34% | 19.3% | -1.45% | -8.5% | 2.52%
13 | C[C@@]12C[C@@]3(O)O[C@@H](O1)[C@]1(COC(=O)c4ccccc4)[C@H]3C[C@@]12O[C@@H]1O[C@H](CO)[C@@H](O)[C@H](O)[C@H]1O | -0.664% | 0.987% | -0.876% | 1.21% | -0.682% | 1.84% | -1.36% | -1.25% | 0.677% | -13.1%
14 | CCCS(=O)(=O)Nc1ccc(F)c(C(=O)c2c[nH]c3ncc(-c4ccc(Cl)cc4)cc23)c1F | 0.0739% | 1.21% | -0.987% | 0.227% | -0.449% | 2.46% | 10.9% | -3.02% | 1.21% | 1.79%
15 | CCCCC(CC)CN=C(N)N=C(N)NCCCCCCNC(N)=NC(N)=NCC(CC)CCCC (stereo not given) | 57.1% | 60.6% | 58.2% | 57.3% | 58.4% | 59.5% | 67.8% | 59.4% | 60.2% | 69.8%
16 | CC(CCc1ccc(O)cc1)NCC(O)c1ccc(O)cc1 (stereo not given) | -1.35% | 0.666% | -1% | 0.398% | 3.25% | -2.19% | 5.04% | 2.35% | 2.3% | 0.356%
17 | CCCC1O[C@@H]2C[C@H]3[C@@H]4CCC5=CC(=O)C=C[C@]5(C)[C@H]4[C@@H](O)C[C@]3(C)[C@]2(C(=O)CO)O1 (stereo not given in full) | 2.07% | -0.133% | -1.11% | 3.67% | 3.05% | 1.13% | -0.0191% | 40.8% | -5.45% | 18.8%
18 | S=c1[nH]cnc2nc[nH]c12 | 20.1% | 10.9% | 25.3% | 10.6% | 23.2% | 24.2% | 58.1% | 28.8% | 13.4% | 18.8%
19 | C[C@@H]1C[C@H]2[C@@H]3C[C@H](F)C4=CC(=O)C=C[C@]4(C)[C@@]3(F)[C@@H](O)C[C@]2(C)[C@@]1(O)C(=O)CO | 2.44% | 5.42% | 0.269% | 4.89% | 3.56% | -0.761% | 5.26% | -0.633% | 0.461% | -1.67%
20 | CCCCOc1ccc(OCCCN2CCOCC2)cc1 | 5.55% | 2.14% | 14.7% | 1.12% | 8.05% | 7.63% | 5.68% | 1.4% | 1.31% | 1.81%

Row | SMILES | growth inhibition (DIPGX29) | growth inhibition (DIPGX37) | growth inhibition (DIPGX7) | growth inhibition (DIPGX9) | growth inhibition (HGGX39) | growth inhibition (HGGX6) | growth inhibition (HNSC) | growth inhibition (SUDIPGIV) | growth inhibition (SUDIPGVI) | growth inhibition (SUDIPGXIII)
21 | CC(=O)Oc1cc(C(F)(F)F)ccc1C(=O)O | -1.87% | -1.02% | -1.55% | -0.552% | -0.882% | 0.0377% | -4.31% | -2.59% | -2.15% | -2.75%
22 | CC12CC3CC(C)(C1)CC(N)(C3)C2 | 0.0357% | -0.52% | 0.741% | 1.54% | 1.57% | 1.17% | -0.299% | 0.153% | 0.617% | 1.06%
23 | CN1CCC(=C2c3ccccc3CCc3cccnc32)CC1 | -2.68% | 0.139% | 0.133% | -1.74% | -1.55% | -5.77% | 24.2% | -1.91% | -8.64% | 1.19%
24 | CC[C@H](C)C[C@H](C)CCCCCCCCC(=O)N[C@H]1C[C@@H](O)[C@@H](NCCN)NC(=O)[C@@H]2[C@@H](O)CCN2C(=O)[C@H]([C@H](O)CCN)NC(=O)[C@H]([C@H](O)[C@@H](O)c2ccc(O)cc2)NC(=O)[C@@H]2C[C@@H](O)CN2C(=O)[C@H]([C@@H](C)O)NC1=O | -0.204% | -0.0661% | 3.78% | 1.06% | 2.93% | -1.44% | 7.21% | -1.11% | -4.4% | 0.336%
25 | NS(=O)(=O)c1cc2c(cc1Cl)N=CNS2(=O)=O | -2.49% | -1.85% | 0.251% | -2.53% | -3.41% | -3.61% | -4.62% | -3.95% | -5.67% | 0.373%
26 | C[C@@H]1C[C@H]2[C@@H]3CCC4=CC(=O)C=C[C@]4(C)[C@@]3(Cl)[C@@H](O)C[C@]2(C)[C@@]1(OC(=O)c1ccco1)C(=O)CCl | 2.55% | 2.99% | 2.36% | 5.3% | 6.75% | 4.28% | 0.466% | 14.2% | 2.53% | -3.14%
27 | NS(=O)(=O)c1cc2c(cc1Cl)NC(C(Cl)Cl)NS2(=O)=O (stereo not given) | 1.16% | 4.01% | 3.24% | 5.41% | 4.4% | 5.05% | -0.78% | -3.21% | 2.47% | 0.0927%
28 | O=c1oc2cc(O)ccc2s1 | 1.14% | 3.19% | 6.79% | 1.73% | 8.04% | 3.75% | 2.15% | 1.11% | 5.42% | 28.9%
29 | CC[C@@]1(O)C(=O)OCc2c1cc1n(c2=O)Cc2cc3c(CN(C)C)c(O)ccc3nc2-1 | 12.9% | 21.8% | 37.9% | 51.6% | 40.2% | 17.2% | 53.9% | 48.4% | 7.54% | 4.79%
30 | Nc1ncn([C@H]2C[C@H](O)[C@@H](CO)O2)c(=O)n1 | 2.35% | 0.227% | 3.51% | 4.93% | 4.99% | 3.19% | 27.6% | 5.46% | 2.19% | 1.68%
31 | COC(=O)CCc1ccc(OCC(O)CNC(C)C)cc1 (stereo not given) | 0.107% | 1.63% | 0.0919% | 0.526% | 0.823% | 1.03% | -0.617% | -1.21% | 1.48% | 0.0941%
32 | CCOC(=O)[C@H](CCc1ccccc1)N[C@@H](C)C(=O)N1CCC[C@H]1C(=O)O | 1.73% | -8.18% | 0.205% | 0.307% | 0.569% | -0.623% | 1.11% | -1.94% | -1.02% | -3.41%
33 | O=C([O-])CC(O)(CC(=O)[O-])C(=O)[O-].O=C([O-])CC(O)(CC(=O)[O-])C(=O)[O-].[Bi+3].[K+].[K+].[K+].[K+].[K+] | -1.08% | -0.559% | -0.17% | 0.156% | -0.856% | 0.952% | -0.691% | -1.2% | -0.266% | -15.3%
34 | CC(=O)Nc1ncc([N+](=O)[O-])s1 | -0.525% | -1.35% | -1.25% | -0.952% | 1.46% | 1.88% | -5.25% | -1.68% | -0.127% | 11.8%
35 | N#Cc1c(N(CC(=O)O)CC(=O)O)sc(C(=O)O)c1CC(=O)O | -0.0468% | -1.11% | -0.504% | 1.29% | 1.34% | -1.45% | 27.7% | 1.52% | 0.043% | -2.77%
36 | CN(C)CCc1c[nH]c2ccc(CS(=O)(=O)N3CCCC3)cc12 | 1.96% | 3.12% | 1.45% | 1.71% | 2.56% | 3.04% | 1.98% | 0.896% | 3.66% | -0.309%
37 | Cc1ncc(CO)c(CO)c1O | 0.532% | 1.29% | 0.82% | 0.826% | -0.552% | 2.21% | 1.1% | 0.59% | 0.153% | -0.917%
38 | CCN(CCCc1ccccc1)CCCc1ccccc1 | 2.04% | 0.545% | 5.69% | 0.438% | 7.1% | 5.46% | 4.87% | 0.248% | -1.23% | -0.1%
39 | O=C(O)CCNC(=O)c1ccccc1 | 0.362% | 2.48% | 0.618% | 0.575% | 0.895% | 0.906% | -1.4% | 0.839% | 1.57% | 1.01%

— the supplement of paper PMC8253809
